# pPAFAH FP inh: inhibitors of human plasma PAF acetylhydrolase (pPAFAH) | actives 1.5% (n = 330,000) | Q13093 | inhibition, % at 3.39 µM | AID 463082 | recombinant pPAFAH, FP-rhodamine probe fluorescence polarization;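 active = inhibition above the mean inhibition across the screen plus 3 SD, cut at about 25% in these data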;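 also: inhibitors block binding of the rhodamine activity-based probe so polarization drops; 0% = enzyme with DMSO and 100% = wells lacking pPAFAH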
# Fam108B counter: blocks mouse Fam108B hydrolase in RBBP9 counter-screen | recombinant Fam108B, FP-Rh probe fluorescence polarization | inhibition, % at 9.51 µM | actives 0.33% (n = 300,000) | AID 1947;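 active = inhibition above the screen mean inhibition plus 3 SD, computed separately per campaign, cut at about 18% in these data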;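 also: inhibitors lower polarization as less probe binds the enzyme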
# PME-1 primary: PME-1 (human) inhibition; inhibition, % at 5.9 µM; actives 0.53% (n = 320,000); AID 2130; Q9Y570; recombinant PME-1, FP-Rh probe fluorescence polarization;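 active = inhibition above the campaign mean of all compounds plus 3 SD, cut at about 26% in these data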;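 also: competitive labeling of PME-1 active site by serine hydrolase directed probe; 0% = PME-1 with DMSO and 100% = wells lacking PME-1 enzyme; inhibitors block probe labeling so polarization falls and inhibition rises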
# Target sequence (Q9Y570 whole entry, looked up): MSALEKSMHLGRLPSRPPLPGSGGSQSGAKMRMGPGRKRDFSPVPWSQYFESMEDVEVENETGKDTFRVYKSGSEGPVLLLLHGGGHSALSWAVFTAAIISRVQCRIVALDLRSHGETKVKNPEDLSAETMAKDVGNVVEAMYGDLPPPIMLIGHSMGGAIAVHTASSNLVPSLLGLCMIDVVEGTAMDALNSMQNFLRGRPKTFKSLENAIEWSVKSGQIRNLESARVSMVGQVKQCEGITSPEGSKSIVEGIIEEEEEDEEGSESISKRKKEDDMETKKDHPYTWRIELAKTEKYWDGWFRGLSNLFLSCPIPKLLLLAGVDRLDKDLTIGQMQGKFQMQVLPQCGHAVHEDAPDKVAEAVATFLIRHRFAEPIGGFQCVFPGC
# PAFAH1B3 FP inh: PAFAH1B3 (human) inhibition. Q15102. recombinant PAFAH1B3, FP-rhodamine probe, fluorescence polarization. inhibition, % at 3.39 µM. actives 0.28% (n = 340,000). AID 492972;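 active = inhibition above the screen-wide average of all tested compounds plus 3 SD, cut at about 25% in these data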;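 also: 0% = enzyme with DMSO only and 100% = wells lacking PAFAH1B3 protein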
# PAFAH1B2 inh: inhibitors of human PAFAH1B2; recombinant PAFAH1B2, FP-rhodamine activity probe, fluorescence polarization; inhibition, % at 3.39 µM; AID 492953; actives 1.2% (n = 340,000); P68402;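 active = inhibition above the mean of all tested compounds plus 3 SD, cut at about 24% in these data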;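 also: 0% = enzyme with DMSO and 100% = wells lacking PAFAH1B2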
# Target sequence (P68402 whole entry, looked up): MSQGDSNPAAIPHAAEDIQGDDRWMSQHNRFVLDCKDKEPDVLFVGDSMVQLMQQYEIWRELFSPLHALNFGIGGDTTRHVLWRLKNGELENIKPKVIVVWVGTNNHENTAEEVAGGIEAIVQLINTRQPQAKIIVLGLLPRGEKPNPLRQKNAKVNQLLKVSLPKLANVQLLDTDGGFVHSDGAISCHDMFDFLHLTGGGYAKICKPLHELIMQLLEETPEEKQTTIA
# PAFAH2 inh: PAFAH2 (human) inhibition. Q99487. inhibition, % at 3.39 µM. actives 0.99% (n = 340,000). AID 492956. recombinant PAFAH2, FP-rhodamine activity probe, fluorescence polarization;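 active = inhibition above the mean over all tested compounds plus 3 SD, cut at about 30% in these data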;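 also: inhibitors block probe labeling of enzyme so polarization drops; 0% = enzyme with DMSO and 100% = wells lacking PAFAH2 protein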
# An asterisk follows results filed as active; x = not tested or not shown. In the library only some 2.8% were active in any assay of this set; here they are far more common.
SMILES,pPAFAH FP inh,Fam108B counter,PME-1 primary,PAFAH1B3 FP inh,PAFAH1B2 inh,PAFAH2 inh
CC(=O)c1c(C)[nH]c(C2=NNC(=NCc3ccccc3)SC2)c1C,6,7,0,5,10,-1
CS(=O)(=O)N(CC(=O)NCCSCc1cccc(Cl)c1)c1ccccc1F,4,1,6,8,7,11
CCOC(=O)c1c(C)[nH]c(O)c1C=Nc1ccc(C(F)(F)F)cc1,8,11,10,31*,18,13
COC(=O)c1ccc2c(c1C(=O)OC)CN(S(=O)(=O)C(C)(C)C)[C@H]2CCO,x,x,x,7,5,1
CCN(CC)c1ccc(S(=O)(=O)N2CCOCC2)cc1NC(=O)COC(=O)COc1ccccc1C,3,-1,4,-1,-8,1
N#CC1(C#N)C(c2ccccc2)OC23CCCCCC2C1(C#N)C(=N)O3 (stereo not drawn),4,-2,3,-2,3,12
COc1cc([C@@H]2CC=C(C(=O)O)[C@H](c3ccc(Cl)cc3)N2S(=O)(=O)c2ccc(C)cc2)cc(OC)c1OC,-1,-3,0,13,-2,-13
Cc1cccc(NS(=O)(=O)c2cc(C(=O)NCCC3=CCCCC3)ccc2Cl)c1,12,-9,-14,-3,25*,2
COC(=O)c1ccc([C@H](NC(=O)c2ccco2)[C@]2(C)C[C@H]2C2CCCCC2)cc1,-2,-1,-4,1,4,-2
CC(Sc1nn(-c2ccc(F)cc2)c(=S)s1)C(=O)c1c(N)n(C)c(=O)n(C)c1=O (stereo not drawn),30*,-3,-3,1,3,7
Cc1ccc(Oc2cc(NN3CCCCC3)c([N+](=O)[O-])cc2[N+](=O)[O-])c(Cl)c1,5,6,-4,3,7,1
Cc1ccc([C@@H]2CC=C(C(=O)O)[C@H](c3ccc(C(C)(C)C)cc3)N2S(=O)(=O)c2ccc(C)cc2)cc1,15,x,x,-3,87*,-1
Cn1c(CNC(=O)c2ccco2)nnc1SCC(=O)Nc1ccc(Cl)cc1,0,7,1,11,2,-3
COc1cc2c(cc1OC)C(C)N(C(=S)NC(=O)c1ccccc1)CC2 (stereo not drawn),1,-5,3,2,5,1
Cc1onc(-c2ccccc2Cl)c1C(=O)N(C)Cc1ccccc1,x,x,x,-2,10,0
CC(C)C(NC(=O)CC12CC3CC(CC(C3)C1)C2)C(=O)O (stereo not drawn),2,5,1,4,25*,5
CC(C)CC[n+]1ccn(-c2nc3ccccc3nc2[N-]S(=O)(=O)c2ccc(Cl)cc2)c1,8,-6,3,-4,5,3
COc1ccc(NS(=O)(=O)c2ccc(OCC(=O)N3CCOCC3)cc2)cc1,15,-3,2,5,-4,0
O=C(COc1ccc(S(=O)(=O)NC2CCCCC2)cc1)NCCC1=CCCCC1,28*,1,-7,-2,2,7
CC1(C)CC2CC(C)(CN2S(=O)(=O)c2cccc(N)c2)C1 (stereo not drawn),-3,0,-2,6,24*,-4
CCOc1ccc([C@@H]2CC=C(C(=O)O)[C@H](c3ccc(F)cc3)N2S(=O)(=O)c2ccc(C)cc2)cc1,4,0,-7,7,19,-2
COc1ccc(OC)c(/C=C2\SC(=S)N(NS(=O)(=O)c3ccc(C)cc3)C2=O)c1,26*,8,-2,9,-1,14
Cc1ccc(SCCNC(=O)c2ccccc2F)cc1,5,-12,-3,0,25*,-6
CCC(=O)NC(c1ccco1)c1cc(Cl)c2cccnc2c1O (stereo not drawn),24,4,-2,9,-3,13
O=C(COC(=O)C(O)c1ccccc1)NC12CC3CC(CC(C3)C1)C2 (stereo not drawn),8,0,1,0,12,14
SMILES,pPAFAH FP inh,Fam108B counter,PME-1 primary,PAFAH1B3 FP inh,PAFAH1B2 inh,PAFAH2 inh
N#CC(C(=O)CCN1C(=O)C2CC=CCC2C1=O)c1nc2ccccc2[nH]1 (stereo not drawn),5,1,4,11,1,4
Cc1cccc(OCC(=O)OCC(=O)N2CCN(C(=O)c3ccco3)CC2)c1C,27*,0,1,16,3,6
O=c1[nH]c(C2CCN(S(=O)(=O)c3ccccc3F)CC2)nc2c1nnn2Cc1ccc(OC(F)(F)F)cc1,1,-8,4,0,26*,-6
CSc1ncccc1C(=O)OCC(=O)c1ccc(C)s1,-1,x,x,0,6,-1
COC(=O)N/N=C/c1ccc(-c2ccc(Cl)cc2Cl)o1,0,-4,-5,4,-3,2
CC(=O)OCC1=C(C(=O)O)N2C(=O)[C@@H](NC(=O)Cc3ccccc3)[C@H]2SC1,x,x,x,13,5,18
O=C(CCS(=O)(=O)c1ccc(Br)cc1)NCCC1=CCCCC1,1,3,-7,10,26*,0
O=C(CSc1ccc(Cl)cc1)N/N=C/c1ccc([N+](=O)[O-])o1,14,6,8,6,29*,3
COC(=O)Cc1csc(Nc2ccc(F)c(Cl)c2)n1,25*,-2,1,11,2,5
CC(C)(c1ccc(O)cc1)c1ccc(O)cc1,-9,-1,-1,9,48*,-4
CC(Nc1c[nH]c(=O)[nH]c1=O)c1ccccc1 (stereo not drawn),x,x,x,5,10,4
Cc1ccc(Nc2c(-c3ccccn3)nc3ccc(C)cn23)cc1,28*,6,7,5,8,-3
C/C(=N\Nc1ccccc1C(=O)O)c1ccncc1,4,-1,73*,5,-2,5
O=S(=O)(c1ccc(Br)cc1)N1CCN(Cc2ccco2)CC1,-5,2,5,10,26*,3
CCN(CC)S(=O)(=O)c1ccc(N/N=C/c2ccccc2OCC(=O)O)c([N+](=O)[O-])c1,30*,5,23,3,9,9
O=C(Nc1ccccc1Br)c1cc[n+]([O-])cc1,-1,-3,1,11,3,0
C=CCn1c(SCC(=O)N2CCCC2=O)nc2sc(CC)cc2c1=O,10,x,37*,5,-2,4
COc1ccc(S(=O)(=O)Nc2ccc3c(c2)C(=O)N([C@H](C)CO)C[C@@H](C)[C@@H](CN(C)S(=O)(=O)c2ccc(Cl)cc2)O3)cc1,7,x,x,2,17,4
COc1ccccc1OCC(=O)N1CCN(C(=O)c2ccco2)CC1,-2,-1,6,-4,-1,3
Cc1ccccc1OCC(=O)NNC(=O)C1CC(=O)N(c2ccc3c(c2)OCCO3)C1 (stereo not drawn),-5,x,-2,2,6,-5
CCOc1ccc(NS(=O)(=O)c2ccc3c(c2)n(C)c(=O)n3C)cc1,25,2,4,2,3,4
O=C(O)c1ccc(-n2cccc2/C=C2/SC(=O)N(CC(=O)N3CCCC3)C2=O)cc1,34*,14,-18,23,12,38*

# Assay outcomes (PubChem BioAssay)
